From PubChem
The list is not random: actives were taken first. Their share in the collection is about 2.9%.
Glyco luc inh – N-linked glycosylation inhibition; D54 ERlucT glycosylation luciferase reporter, 24 h; percent of 100 nM tunicamycin response; reporter increase, % at 12.5 µM; hit rate 0.23% among 360,000;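 active = mean luciferase reporter signal, scaled so untreated is 0 and the glycosylation-blocking control 100, at or above a set limit in every replicate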;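 note: luciferase carries N-glycosylation sites so blocking glycosylation raises the light; 0% = median of neutral control wells and 100% = median of 100 nM tunicamycin wells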
NSD2 inh – NSD2 (human) methyltransferase inhibition | inhibition, % at 12.5 µM | AID 743445 | NSD2 peptide methylation, AlphaScreen, 120 min | hit rate 0.54% among 310,000 | O96028; in the data active = inhibition above about 50%
Target sequence (O96028 whole entry, looked up): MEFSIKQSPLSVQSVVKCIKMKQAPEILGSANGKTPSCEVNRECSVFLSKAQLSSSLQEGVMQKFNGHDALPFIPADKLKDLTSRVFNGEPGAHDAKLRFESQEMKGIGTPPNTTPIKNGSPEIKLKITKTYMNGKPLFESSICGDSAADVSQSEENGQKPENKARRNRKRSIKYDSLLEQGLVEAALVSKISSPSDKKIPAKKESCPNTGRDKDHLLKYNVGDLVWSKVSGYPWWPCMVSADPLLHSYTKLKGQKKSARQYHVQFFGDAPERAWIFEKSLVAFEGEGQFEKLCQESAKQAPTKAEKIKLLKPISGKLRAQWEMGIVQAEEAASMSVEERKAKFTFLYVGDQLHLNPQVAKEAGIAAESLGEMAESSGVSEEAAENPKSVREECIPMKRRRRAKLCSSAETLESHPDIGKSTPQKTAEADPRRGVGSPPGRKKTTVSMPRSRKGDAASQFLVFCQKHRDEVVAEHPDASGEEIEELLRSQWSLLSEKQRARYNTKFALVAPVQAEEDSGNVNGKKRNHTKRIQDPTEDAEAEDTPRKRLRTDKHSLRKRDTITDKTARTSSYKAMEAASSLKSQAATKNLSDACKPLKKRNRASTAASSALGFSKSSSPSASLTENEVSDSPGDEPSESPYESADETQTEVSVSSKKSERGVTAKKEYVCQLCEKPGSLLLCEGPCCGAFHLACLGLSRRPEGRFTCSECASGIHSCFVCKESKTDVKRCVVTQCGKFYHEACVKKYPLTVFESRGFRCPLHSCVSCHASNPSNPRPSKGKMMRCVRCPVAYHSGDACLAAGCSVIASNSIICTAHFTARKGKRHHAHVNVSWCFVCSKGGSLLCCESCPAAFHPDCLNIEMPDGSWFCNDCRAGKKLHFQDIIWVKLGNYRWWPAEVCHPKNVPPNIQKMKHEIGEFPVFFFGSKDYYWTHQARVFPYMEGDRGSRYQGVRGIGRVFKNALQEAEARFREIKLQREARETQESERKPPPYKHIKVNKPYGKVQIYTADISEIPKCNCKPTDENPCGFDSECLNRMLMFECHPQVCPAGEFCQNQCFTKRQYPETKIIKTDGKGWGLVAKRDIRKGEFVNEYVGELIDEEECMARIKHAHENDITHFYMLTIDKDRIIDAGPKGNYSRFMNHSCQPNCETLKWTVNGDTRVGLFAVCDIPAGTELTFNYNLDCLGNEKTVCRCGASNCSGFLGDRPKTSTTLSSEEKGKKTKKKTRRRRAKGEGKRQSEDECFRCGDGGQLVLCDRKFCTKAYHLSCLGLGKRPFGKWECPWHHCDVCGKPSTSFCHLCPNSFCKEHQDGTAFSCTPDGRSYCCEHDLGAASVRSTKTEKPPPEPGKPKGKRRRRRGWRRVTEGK
MITF TRPM1 inh – reduces MITF-dependent TRPM1 promoter luciferase signal; inhibition, % at 12.5 µM; SK-MEL-5 TRPM1 promoter luciferase, 24 h; hit rate 0.83% among 330,000; AID 488899;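 active = mean inhibition across replicates of 60% or more, whatever share of single replicates reaches that level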
PfHsp90 set2 – growth inhibition of yeast expressing Plasmodium Hsp90; inhibition, % at 9.4 µM; S. cerevisiae expressing PfHsp90, BacTiter-Glo ATP, 48 h; yeast lacking PDR1 and PDR3 efflux regulators; hit rate 0.32% among 310,000;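 active = every replicate shows inhibition above about 80%, whatever the replicate mean, limit read from the data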;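 note: 0% = DMSO neutral controls and 100% = 20 µM radicicol positive controls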
Wnt act – activates Wnt/beta-catenin signaling in a reporter cell assay; AID 743398; activation, % at 9.35 µM; hit rate 1.2% among 300,000; activator, plate reader; in the data active = activation above about 30%, passing the limit was not always enough;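 note: 0% = neutral control wells and 100% = positive control wells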
MITF act – increases MITF-driven TRPM1 promoter luciferase signal; hit rate 0.75% among 300,000; activation, % at 12.5 µM; AID 588334; SK-MEL-5 TRPM1-promoter luciferase, 24 h; % of positive control, neutral wells = 0;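 active = mean activation of at least 80% with every replicate also reaching 80%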;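 note: 0% = neutral control wells and 100% = parthenolide positive control wells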
Alpha artifact – counter-screen for NSD2 inhibitors: AlphaScreen artifacts. hit rate 9.4% among 1,500. AC35, µM (doses to about 10 µM), without a hit: at the highest dose activity change, negative = signal loss. AlphaScreen artifact counterscreen, preloaded methylated H4 peptide. shares compounds with NSD2 inh; call rule not given here
* hit, by the source's call; ? = inconclusive; / = no result shown.

SMILES	Glyco luc inh	NSD2 inh	MITF TRPM1 inh	PfHsp90 set2	Wnt act	MITF act	Alpha artifact
COc1ccc(C(=O)NNC(=S)NC(=O)c2ccco2)cc1	-1.3	0.4	2.9	/	-0.8	/	/
CS(=O)(=O)c1ccc2c(c1)sc1nc(=O)c(/C=C3/C=CC(=O)C(O)=C3)c(N)n12	-3.7	118.6*	3.9	17.8	3.1	0.3	7.09µM*
COc1ccccc1CCn1cnc(-c2ccccc2OC)c1CC(C)C	/	/	/	/	-7.1	/	/
O=C1CN(C(=O)COc2ccc(Cl)c(Cl)c2)c2ccccc2N1	-1.0	-1.9	-28.7	/	1.7	26.9	/
COc1cccc2c1C(=N)c1c(O)c3c(c(O)c1C2=O)CC(O)(C(C)=O)CC3OC1CC(N)C(O)C(C)O1 (stereo unspecified)	-2.5	56.1*	91.7*	5.9	/	/	8.46µM*
O=C(/C=C/c1ccco1)N(c1ccccn1)c1ccccn1	2.4	76.6*	4.0	-10.5	-0.8	-1.0	-0.9%
Cc1ccc2oc(C(=O)N(C)Cc3ccc(C)o3)c(C)c2c1	2.3	10.4	-30.8	-17.9	2.8	37.7	/
CCOc1ccc(-n2c(COc3ccccc3)nnc2SCc2nc3ccccc3[nH]2)cc1	/	-2.9	/	/	/	/	/
COc1ccc(CCNC(=O)CN2C(=O)c3ccccc3C2=O)cc1	1.7	/	-5.4	8.8	/	6.5	/
Cn1c(=O)cc(SCC(=O)N2CCOCC2)c2ccc(Cl)cc21	2.9	55.3*	4.6	/	-3.4	/	0.0%
COc1ccc(/C=N/NC(=O)c2nn(-c3ccccc3)c(=O)c3c(N)scc23)cc1	5.2	100.3*	-3.0	-7.0	/	/	-10.0%
Nc1ccc2nn(-c3ccccc3)nc2c1	3.2	-4.0	-2.2	9.8	12.2	1.1	/
Cc1ccc(-c2nnc(SCc3ccc([N+](=O)[O-])cc3)n2-c2ccccc2)cc1	/	2.9	/	/	/	/	/
COc1ccc(N2C(=O)c3n[nH]c(C(C)C)c3C2c2ccccc2)cc1 (stereo unspecified)	/	/	/	/	6.5	/	/
C/C(C=Nn1c(-c2ccc(F)cc2)n[nH]c1=S)=C/c1ccco1	/	61.1*	/	/	/	/	-3.5%
Cc1nn(-c2ccccc2)c2sc(C(=O)NC3CCCCCC3)cc12	/	6.5	/	/	/	/	/
CCCC(CCC(=O)Nc1cccc([N+](=O)[O-])c1)C(=O)O (stereo unspecified)	3.8	83.4*	-9.9	-12.5	3.8	6.4	-0.6%
Cc1cccc(NC(=O)CSCC(=O)NCc2cccc(C(F)(F)F)c2)c1	2.8	97.9*	-1.6	-2.5	0.4	3.7	1.3%
CC(C)=CCC[C@H](C)C[C@@H]1CC2=C(C(=O)OC(C)(C)O2)[C@H](c2ccc(Cl)cc2)O1	-3.7	/	/	/	-2.7	/	/
CCOC(=O)CCCCC(=O)c1[nH]c(=O)[nH]c1CSc1nc2ccccc2[nH]1	2.9	99.7*	-10.9	-5.7	-0.3	9.2	-3.6%
CN1C(=O)[C@@]2(O[C@H]3C=CC=CN3C3=C2C(=O)CCC3)c2cccc(Br)c21	/	-0.7	/	/	1.5	/	/
CC(C)Cc1nnc(NC(=O)c2ccc3c(c2)NC(=O)C(C)S3)s1 (stereo unspecified)	-1.5	-1.5	-14.0	-35.9	3.1	14.0	/
O=C(COC(=O)c1cc(S(=O)(=O)N2CCOCC2)ccc1F)c1ccc[nH]1	2.6	69.3*	2.7	-6.5	-10.8	-0.4	-4.2%
Cc1cc(NC(=O)CSc2nc3ccccc3cc2C#N)no1	0.3	54.9*	-54.4	10.5	8.8	59.6	-2.8%
O=C1C=C(c2c(O)ccc3ccccc23)c2ccccc2C1=O	3.8	112.1*	?	-54.1	-5.8	-55.8	-13.5%
Fc1ccc2cnc(-c3ccsc3)cc2c1	/	/	/	/	1.5	/	/
Nc1cc(S(=O)(=O)O)cc([N+](=O)[O-])c1O	1.0	87.4*	3.2	9.3	-0.7	-2.3	-5.5%
COCCNC(=O)c1ccc(CN2CCc3ccccc3C2)cc1	1.8	55.8*	-8.7	2.3	-3.1	12.1	-3.7%
O=C(COC(=O)C1CC2C=CC1C2)NCCc1ccccc1 (stereo unspecified)	2.8	-1.1	-5.1	22.5	1.7	5.6	/
CC(=O)c1ccc(NC(=O)CC(C)S(=O)(=O)c2ccc3c(c2)CCN3C(C)=O)cc1 (stereo unspecified)	0.4	0.4	-17.9	20.6	-0.6	15.9	/
